Source: PubChem BioAssay (NCI)
Compounds without any hit were thinned out: in the full panel of roughly 83,000, 20% have a hit.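 Method: cells in 96-well plates; compound added at one concentration; 48 h incubation; percent growth measured; values under 10 scored active.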 Values without a mark were called inactive. Calls of active or inactive are those of the source.

test system: ACHN renal; test: NCI-60 one-dose screen, 48 h (100 = growth as untreated, 0 = no growth, -100 = all killed); details: 10 µM unless noted
Description: Growth inhibition of the ACHN human tumor cell line is measured as a screen for anti-cancer activity. Cells are grown in 96 well plates and exposed to the test compound for 48 hours. Compounds are tested at a single concentration, which is 10^-5 M for most compounds. The reported endpoint is percent growth (GI% or GIPRCNT), where numbers from 0 - 100% represent growth inhibition, and numbers from -100% - 0 represent cell death. For example, a value of 40 represents 60% growth inhibition. A value of 0 means no net growth occurred over the course of the experiment. A value of -40 indicates 40% of cells at the beginning of the experiment died by the end of the experiment. A value of -100 means all cells are dead at the end of the experiment.
NCI-60 Human Tumor Cell Lines Screen was performed using the standard one-dose NCI protocol, which is described in more detail at https://dtp.cancer.gov/discovery_development/nci-60/default.htm.
Compounds with GIPRCNT values below 10 were considered active. Activity score was based on GIPRCNT using the following formula: […]
Score is 0 for GIPRCNT values of 100 or above, 50 for GIPRCNT values of 0, and 100 for GIPRCNT values of -100.

SMILES | growth
CN(C)c1ccc(-c2ccc(-c3ccc(C(=N)N)cc3)s2)cc1 | -38.8% (active)
NC(=S)Cc1ccccc1 | 98.1%
Cc1ccc(S(=O)(=O)n2cc(C(=O)C(=O)N3CCCCC3)c3ccccc32)cc1 | 65.6%
O=c1cc(-c2ccccc2)oc2c(O)c(O)ccc12 | 40.1%
CCc1ccc(NC(=O)N[C@@H](Cc2cc(F)cc(F)c2)C(=O)N[C@@H]2C(=O)N3C[C@H](O)C[C@H]3C(=O)N3CCOC[C@H]3C(=O)N[C@@H](C)C(=O)N3C[C@H](C)C[C@H]3C(=O)O[C@H]2C)cc1 | 103%
C#C[C@]1(O)CC[C@H]2[C@@H]3CC=C4c5nc(N)sc5CC[C@]4(C)[C@H]3CC[C@@]21C | 79.6%
CCN(CC)c1ccc2cc(C(Nc3ccc(Br)c(C(F)(F)F)c3)c3nnnn3C(C)(C)C)c(=O)oc2c1 (stereo not given) | 99.1%
C[C@H]1[C@H](C)CC[C@]2(COC(=O)CCC(=O)O)CC[C@]3(C)C(=CC[C@@H]4[C@@]5(C)CCCNC(C)(C)[C@@H]5CC[C@]43C)[C@H]12 | 60.2% [100 µM]
CC1Cc2c(Cl)ncnc2N(C)c2ccc(Cl)cc21 (stereo not given) | 11.8%
O=C(Nc1cccc(C2=NCCN2)c1)c1cccc(C(=O)Nc2cccc(C3=NCCN3)c2)c1 | 101%
C=C(C)[C@@H]1CC[C@]2(C(=O)OC)CC[C@]3(C)[C@H](CC[C@@H]4[C@@]5(C)CC/C(=N\OCCC(=NCCC#N)NOCCC#N)C(C)(C)[C@@H]5CC[C@]43C)[C@@H]12 | 13.9% [100 µM]
O=C(Nc1ccc(Nc2ccncc2)cc1)c1ccc([N+](=O)[O-])cc1 | 80.4%
CCCCCCCCCCCCCC[n+]1cccc(C(N)=O)c1 | 35.4%
CCNc1cc2c(cc1Br)-c1ccccc1C2=O | 98.2%
Cc1cccc(C[C@H](NC(=O)Nc2ccc(Cl)cc2F)C(=O)N[C@@H]2C(=O)N3C[C@H](O)C[C@H]3C(=O)N3CCCC[C@H]3C(=O)N[C@@H](C)C(=O)N3C[C@H](C)C[C@H]3C(=O)O[C@H]2C)c1 | 8.94% (active)
CCOC(=O)c1nn(C2CCCCO2)c2ccc(NC(=O)CSc3nc4ccccc4c(=O)[nH]3)cc12 (stereo not given) | 93.6%
Cn1cc(-c2noc(-c3cn(C)c4ncc(Br)cc34)n2)c2cc(Cl)ccc21 | 31.8%
Cn1cc(-c2noc(C(=O)c3cn(C)c4ncc(Br)cc34)n2)c2ccccc21 | 102%
Cc1ccc(N)c(O)c1 | 91%
Cc1nc(-c2ccccc2)sc1CC#N | 102%

SMILES | growth
C#CC(OC(=O)N(C)C)(c1ccccc1)c1ccc(F)cc1 (stereo not given) | 101%
Oc1ccc(N=Nc2nccs2)c(O)c1 | 30.3%
Cn1cc(-c2noc(-c3cn(C)c4ncc(F)cc34)n2)c2ccccc21 | 66.3%
CC(C)CCSc1nc(N)nc2nc[nH]c12 | 91.5%
O=C1NC(=O)C(Cc2ccc(OCc3ccc(-c4cc(F)c(F)c(F)c4)cc3)cc2)S1 (stereo not given) | 83.9%
O=C(Nc1cccc2ccccc12)c1cc2ccccc2cc1O | 1.41% (active)
O=C(N/N=C1\c2ccccc2-c2cccc(C(=O)O)c21)c1ccc(O)cc1 | 99.5%
CCN1c2ccccc2C(Cl)(c2ccc(N(C)C)cc2)c2ccccc21 | 72.7%
C[C@]12CCc3c(ccc4cc(O)ccc34)[C@@H]1CC[C@H]2O | 103%
Cn1c(=O)c(C#N)c(-c2ccco2)n2c(S(=O)(=O)Cc3ccccc3)nnc12 | 65.9%
CCOC(=O)C(C(C)=O)c1nc2sc3cc(Cl)c(Cl)cc3n2c(=O)c1C#N (stereo not given) | 101%
CC(C)c1ccc(C(=O)Nc2sc3c(c2C#N)CCC(=O)C3)cc1 | -90.5% (active)
O=C(Nc1cc(-c2cccnc2)nc(NCCCN2CCOCC2)n1)c1cc(Br)cc(C(F)(F)F)c1 | 75.6%
COc1ccc(/C=C(/C(=O)c2ccc(Cl)cc2)C(=O)C(F)(F)F)cc1 | 110%
CC1=CCc2ccccc21 | 98.6%
CCOC(=O)C(=Cc1ccccc1[N+](=O)[O-])C(=O)OCC | 16.9%
CC1Cc2c(Cl)ncnc2N(C)c2ccccc21 (stereo not given) | 26%
COc1ccc(NCc2cn(-c3ccc(C(=O)O)cc3)nc2-c2ccc(C(=O)O)cc2)cc1C(F)(F)F | 98.1%
C=C(C)[C@@H]1CC[C@]2(C(=O)NCCNCCNCCN)CC[C@]3(C)[C@H](CC[C@@H]4[C@@]5(C)CC[C@H](O)C(C)(C)[C@@H]5CC[C@]43C)[C@@H]12 | -100% [100 µM] (active)
CC/C=C(\C)C(CCC)(CN=O)C(=O)OCC (stereo not given) | 110%
